Consider 60 molecules from PubChem BioAssay AID1663 (Broad Institute, 2009).

As a reminder, the inhibition is the drop in the measured response relative to a control, in per cent.

Among all 300,000 compounds or so, about 660 (0.22%) were called active. Many of the other results were omitted from the sample, so actives are more common in it than they were. Values without a mark were called inactive.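 How the source made its calls: active means mean replicate score, as percent of positive control, at or above 50; inconclusive means mean below 50 but at least one replicate at or above 50; inactive means mean and every replicate below 50.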

This test is described as follows: blockers of SFLLRN-triggered platelet ATP release – cell-based, MLPCN, human platelets, primary screen (AID 1663). The note with it: human platelet-rich plasma, SFLLRN dense granule ATP release, luminescence; active compounds read high;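 compounds screened at 7.5 µM in platelet-rich plasma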.
Take `CCOc1ccc(C(=O)Nc2ccc(S(=O)(=O)NCC3CCCO3)cc2)cc1OCC` (stereo not given): the inhibition was -1.27%.

Consider `Cc1nc2cc(NC(=O)Nc3cccc(F)c3)ccc2n1C`, for which the inhibition was 56.5% (active).

As to `COCCNC(=O)NC(=O)COC(=O)C1(c2ccc(Cl)cc2)CC1`, the inhibition is 11.8%.

For `COc1cc(/C=N/NC(=O)c2ccc(N3CCCC3=O)cc2)ccc1O`, the inhibition is -4.06%.

As to `Cc1cccnc1CCNC(=O)C1CCC(=O)N(Cc2cccc(F)c2)C1` (stereo not given), the inhibition was -10.1%.

Regarding `O=C1/C(=C/c2ccc(F)cc2)SC(=S)N1NS(=O)(=O)c1ccccc1`, the inhibition was -3.17%.

Consider `Cc1cnc(NC(=O)c2ccc(Cl)nc2)s1`, for which the inhibition is -2.29%.

In the case of `CN(C)NC(=O)C(NC(=O)c1ccc(N)cc1)C12CC3CC(CC(C3)C1)C2` (stereo not given), the inhibition is -0.607%.

In the case of `COc1cccc(C(=O)Nc2ccc(N3CCCC3)cc2)c1`, the inhibition is 87.6% (active).

On to `CCc1ccc(-c2nc(SCC(=O)NC3CCCC3)n[nH]2)cc1`, for which the inhibition is -5.4%.

Consider `COc1ccccc1-n1c(-c2cc(-c3ccco3)[nH]n2)n[nH]c1=S`, for which the inhibition is 3.67%.

In the case of `O=C1NNC(c2ccccc2)=N/C1=C\c1ccc(Cl)cc1`, the inhibition was -15.9%.

As to `COc1ccc(NC(=O)CC2C(=O)OCC3CCCCN32)cc1Cl` (stereo not given), the inhibition was 7.17%.

As for `COc1cccc(C(=O)Nc2ccc(N3CCN(C(=O)c4ccco4)CC3)cc2)c1`, the inhibition was -47.4%.

For the molecule `OC(c1nc2ccccc2[nH]1)C(O)C(O)C(O)c1nc2ccccc2[nH]1` (stereo not given), the inhibition is -3.4%.

On to `CNC(=O)C1CC(=O)N(Cc2ccc3c(c2)OCO3)C(=Nc2ccc(F)cc2)S1` (stereo not given), for which the inhibition is -5.44%.

As to `Cc1nc2cc(NC(=O)NC3CC3)ccc2n1C`, the inhibition was -7.31%.

Take `CNC(=S)N1CCC(NC(=O)C(Cc2ccc(F)cc2)NC(C)=O)CC1` (stereo not given): the inhibition was 0.885%.

With `CCOc1ccc(CCNC(=O)COC(=O)C2CCN(c3ccc(C(F)(F)F)cn3)CC2)cc1OCC`, the inhibition was -1.24%.

For the molecule `COc1ccc(C(=O)N2CCCC(C(=O)c3ccccc3OC)C2)cc1OC` (stereo not given), the inhibition is 2.76%.

With `C=CCn1c(-c2ccc(Cl)cc2)ccc(C#N)c1=O`, the inhibition was 1.51%.

As for `O=C(Nc1ccc(Cl)cc1)Nc1ccc(Oc2cccnc2)nc1`, the inhibition was 2.76%.

As to `COc1ccc(C(=O)Nc2ccccc2C(=O)NCc2ccco2)cc1`, the inhibition is 12%.

For the molecule `COc1cc(NC(=S)NNC(=O)CC(C)C)c(OC)cc1Cl`, the inhibition is -6.51%.

On to `CC1CCCCN1S(=O)(=O)c1ccc(S(=O)(=O)N(CC(=O)Nc2ccccc2)Cc2cccs2)cc1` (stereo not given), for which the inhibition is 50.6% (active).

With `O=C(Oc1ccc(Br)cc1)c1cccnc1`, the inhibition is 3.93%.

`CC(=O)Nc1ccc(C(=O)/C=C/c2ccc[nH]2)cc1`: the inhibition is -21.1%.

In the case of `O=S(=O)(Nc1ncccn1)c1ccc(NS(=O)(=O)c2cccc(Cl)c2Cl)cc1`, the inhibition was 1.24%.

For the molecule `C=CCn1c(C)cc(C2=NNC(=NCC)SC2)c1C`, the inhibition was 50.4% (active).

As to `C=C(C)COc1ccc(-c2ncncc2-c2ccc(OC)cc2)c(O)c1`, the inhibition is 3.43%.

Regarding `Cc1ccnc(NC(=O)c2ccoc2C)c1`, the inhibition is 50.8% (active).

Take `CC(NC(=O)c1ccccc1C(=O)O)c1ccc(-n2ccnc2)cc1` (stereo not given): the inhibition was 13.8%.

Regarding `c1ccc2[nH]c(-c3nc4ccccc4[nH]3)nc2c1`, the inhibition is 76.6% (active).

For the molecule `COc1cc(OC)cc(-c2nnc(SCC(=O)Nc3ccc(C(=O)O)cc3)s2)c1`, the inhibition is -1.66%.

For `CCCCc1ccc(S(N)(=O)=O)cc1`, the inhibition is 5.59%.

Regarding `O=C(c1ccco1)N1CCN(C(=O)c2ccc(COc3ccc(F)cc3)o2)CC1`, the inhibition is 60.5% (active).

For `COc1ccc(C(=O)Nc2cccc(NC(=O)c3ccc(OC)cc3OC)n2)c(OC)c1`, the inhibition was 10.1%.

Take `NNC(=O)CNC(c1ccccc1)c1cc(Cl)ccc1NC(=O)c1ccccc1` (stereo not given): the inhibition is 2.02%.

Take `OC(CNCc1ccc(Cl)c(Cl)c1)c1ccccc1` (stereo not given): the inhibition was 52.7% (active).

In the case of `Cc1ccc(-n2ncc3c2CCCC3NC(=O)c2cnccn2)cc1C` (stereo not given), the inhibition was -0.139%.

`COc1ccc(C(=O)Nc2ccccc2C(=O)N/N=C/c2ccccc2OC)cc1`: the inhibition was 73.7% (active).

For `Cc1ncn2cc(-c3ccc(Cl)cc3Cl)[nH]c(=O)c12`, the inhibition was -3%.

As for `Cc1cc(C)cc(OCC(=O)O/N=C(\N)Cc2ccc([N+](=O)[O-])cc2)c1`, the inhibition was 1.64%.

For the molecule `Cc1ccc(-c2nc3ccccc3[nH]2)cc1N`, the inhibition was 17.1%.

Turning to `CN(C)S(=O)(=O)c1cccc(C(=O)OCC(=O)N2CCCC2=O)c1`, the inhibition was -9.7%.

Turning to `O=C(Nc1ccc(S(=O)(=O)NCC2CCCO2)cc1)c1ccc(F)cc1` (stereo not given), the inhibition was -4.99%.

For the molecule `CCOC(=O)C1C(c2ccc(OC)c(OC)c2)c2c([nH][nH]c2=O)CC1(C)O` (stereo not given), the inhibition is 57.3% (active).

On to `Cn1nc(C(F)(F)F)c(C(=O)Nc2cccc(C(F)(F)F)c2)c1SCc1ccc(Cl)cc1`, for which the inhibition was 0.563%.

As to `C=CCn1c(C)cc(C(=O)CN2C(=O)c3ccccc3C2=O)c1C`, the inhibition was 6.9%.

Regarding `CN1CCN(c2ccc(NC(=O)c3ccccc3)cc2)CC1`, the inhibition is 28.5%.

For the molecule `Cc1ccc(NC(=O)CSCC(=O)Nc2sccc2C#N)cc1`, the inhibition was -1.59%.

On to `CC(C)(C)c1cc[n+](-c2[nH]c(=O)sc2/C=N/N=C(\[O-])c2ccccc2)cc1`, for which the inhibition was 3.87%.

For `O=[N+]([O-])c1ncc(Br)cc1Nc1ccccc1`, the inhibition was -1.96%.

Turning to `CN=C1S/C(=C\c2c(OC)cc(OC)cc2OC)C(=O)N1C`, the inhibition was 10.3%.

As for `Cn1cc([N+](=O)[O-])c(C(=O)Nc2ccc3c(c2)OCCO3)n1`, the inhibition is 31.8%.

As to `CC(=O)CCS(=O)(=O)c1ccc(C)c(C)c1`, the inhibition was 3.49%.

On to `COc1cccc(C(=O)NNC(=O)c2cccc(F)c2)c1`, for which the inhibition is -6.44%.

For `CC(=O)Nc1ccc(CN2CCC(Oc3ccc(C(=O)N4CCCC4)cc3)CC2)cc1`, the inhibition was -7.89%.

For `CCCCn1c(N)c(N(CCC(C)C)C(=O)c2ccc(COc3ccccc3)o2)c(=O)[nH]c1=O`, the inhibition is -0.548%.

For `O=C(CN(C(=O)c1nsc(Cl)c1Cl)c1cccc(F)c1)NC1CCCC1`, the inhibition was -4.29%.
